Screening results as filed in PubChem BioAssay.
Rows were chosen to be rich in hits. Some 3.5% of all compounds tested hit in one or more screens of this group.
SKN-1 inh: inhibitors of C. elegans SKN-1. 0.49% of 360,000 active. C. elegans VP596 Pgst-4::GFP/RFP ratio, acrylamide-induced, 24 h. inhibition, % at 21.8 µM. AID 624304;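 active means interference check ratio from 0.5 to 1.5 plus GFP to RFP signal ratio inhibition reaching or exceeding a fixed threshold, cut at about 30% in these data, passing the limit was not always enough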
M1 antag: antagonists of human M1 muscarinic receptor; P11229; CHO-K1 hM1, Fluo-8 calcium fluorescence, ACh EC80 antagonist; inhibition, % at 3 µM; 1.3% of 360,000 active; AID 588852;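 active means percent inhibition above its own plate's cutoff, namely the mean of that plate's compound wells plus 3 SD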;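 further: peak over basal fluorescence ratio during 140 s after agonist addition; 0% = ACh EC80 plus DMSO and 100% = DMSO alone without agonist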
CHRM1 PAM: human CHRM1 positive allosteric modulation; P11229; CHO-K1 hM1, Fluo-8 calcium fluorescence, ACh EC20; 0% = ACh EC20, 100% = maximal ACh; activation, % at 3 µM; 0.088% of 360,000 active; AID 588819; in the data active means activation above about 19%, passing the limit was not always enough
Myeloid diff MLP: compounds promoting myeloid differentiation | 1% of 360,000 active | ER-HoxA9 myeloid progenitors, lysozyme-GFP differentiation, flow cytometry | calls only at 10 µM;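 active means normalized GFP-positive differentiation at or above the plate's own cutoff, the solvent-only control mean plus 3 SD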;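 further: cells exposed to compound for four days before flow analysis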
ATG4B inh: blocks human ATG4B protease cleavage of LC3 substrate. Q9Y4P1. ATG4B cleavage of LC3-PLA2, NBD-HPC fluorescence, 1 h. inhibition, % at 8.33 µM. 0.51% of 340,000 active. AID 504462; in the data active means inhibition above about 40%
Target sequence (Q9Y4P1 whole entry, looked up): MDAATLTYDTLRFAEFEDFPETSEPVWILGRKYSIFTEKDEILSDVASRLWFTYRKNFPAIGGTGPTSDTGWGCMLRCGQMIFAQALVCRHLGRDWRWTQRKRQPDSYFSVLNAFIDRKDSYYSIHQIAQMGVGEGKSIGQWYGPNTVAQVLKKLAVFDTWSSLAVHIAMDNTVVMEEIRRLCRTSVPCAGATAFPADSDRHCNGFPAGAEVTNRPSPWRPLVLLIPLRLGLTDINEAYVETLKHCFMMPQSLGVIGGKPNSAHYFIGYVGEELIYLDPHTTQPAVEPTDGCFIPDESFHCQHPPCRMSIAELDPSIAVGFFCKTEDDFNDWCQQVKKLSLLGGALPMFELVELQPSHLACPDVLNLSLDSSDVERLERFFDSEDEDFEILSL
M1 ag: agonists of human M1 muscarinic receptor. activation, % at 3 µM. AID 588814. CHO-K1 hM1, Fluo-8 calcium fluorescence, agonist mode; 0% DMSO, 100% acetylcholine EC100. 0.33% of 360,000 active. P11229;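 active means activation above the run's mean compound activation plus 3 SD, cut at about 16% in these data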;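 further: peak over basal fluorescence ratio within a 140 s kinetic read after compound addition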
Active calls of the source: *; ! = not active in a repeat.

Screening COc1ccc(CNCCNC(=O)c2nonc2N)cc1OC returned SKN-1 inh -27, M1 antag 4, CHRM1 PAM 9, Myeloid diff MLP active, ATG4B inh 1 and M1 ag -4.
O=c1c(O)c(-c2ccc(O)cc2)oc2cc(O)cc(O)c12 was read as SKN-1 inh 3, M1 antag -7, CHRM1 PAM 15, Myeloid diff MLP inactive, ATG4B inh -12 and M1 ag 19*.
CCc1cccc(C)c1NC(=O)C1CCCN(S(C)(=O)=O)C1 (stereo not drawn) was read as SKN-1 inh -6, M1 antag -12, CHRM1 PAM 6, Myeloid diff MLP inactive, ATG4B inh -1 and M1 ag -3.
Screening CSc1c(C#N)c(N)c(C#N)c2c1COC(C)(C)C2 returned SKN-1 inh 41*, M1 antag -5, CHRM1 PAM 2, Myeloid diff MLP inactive, ATG4B inh -4 and M1 ag 4.
`COC(=O)c1[nH]c2ccccc2c1NC(=O)C(C)N1CCOCC1` (stereo not drawn) gave SKN-1 inh 38*, M1 antag -7, CHRM1 PAM 14, Myeloid diff MLP inactive, ATG4B inh -6 and M1 ag 4.
`CCN(CC)CCNC(=O)c1ccc(NC(=O)c2ccc(COc3ccccc3)cc2)cc1` gave SKN-1 inh 3, M1 antag 53*, CHRM1 PAM -24, Myeloid diff MLP inactive, ATG4B inh -6 and M1 ag -6.
`COC(=O)[C@]12CCCCC=C1N(CCC1=CCCCC1)C(=O)[C@H](CC(=O)N1CCCC1)C2` gave SKN-1 inh 6 and Myeloid diff MLP inactive.
Nc1nc2c(ncn2[C@@H]2O[C@H](CNS(=O)(=O)N3CCCC3)[C@@H](O)[C@H]2O)c(=O)[nH]1 was read as SKN-1 inh 0, M1 antag -15, CHRM1 PAM 1, Myeloid diff MLP inactive and M1 ag -5.
For Cc1ccccc1NC(=O)c1ccc(C)c(S(=O)(=O)NCc2cccnc2)c1 the results were SKN-1 inh 4, M1 antag -6, CHRM1 PAM 10, Myeloid diff MLP inactive, ATG4B inh 3 and M1 ag 22*.
`CC(C)Oc1ccc(OCCCN2CCCCCC2)cc1` gave SKN-1 inh 5, M1 antag 36*, CHRM1 PAM -20, Myeloid diff MLP inactive, ATG4B inh -6 and M1 ag -7.
CC(C)(C)N=C1NN=C(c2ccc(Cl)cc2)CS1 was read as SKN-1 inh 51*, M1 antag -15, CHRM1 PAM 14, Myeloid diff MLP inactive, ATG4B inh -7 and M1 ag -6.
`Cc1cccc(C)c1NC(=O)Cn1cnc2c(=O)n(C)c(=O)n(C)c21` gave SKN-1 inh -6, M1 antag -1, CHRM1 PAM 5, Myeloid diff MLP inactive, ATG4B inh -8 and M1 ag -4.
Screening O=C(Nc1ccc(Br)cc1)NC1CCCCCCC1 returned SKN-1 inh 11, M1 antag 30*, CHRM1 PAM -14, Myeloid diff MLP inactive, ATG4B inh -4 and M1 ag 3.
NC(=O)c1c(-c2ccc(Cl)cc2Cl)csc1NC(=O)Cc1ccccc1 was read as SKN-1 inh 10, M1 antag 44*, CHRM1 PAM -25, Myeloid diff MLP inactive, ATG4B inh -1 and M1 ag -7.
For Cc1ccc2c(c1)N(CC(=O)NCCCN1CCOCC1)C(=O)C(C(C)C)O2 (stereo not drawn) the results were SKN-1 inh -3, M1 antag -3, CHRM1 PAM -4, Myeloid diff MLP inactive, ATG4B inh -3 and M1 ag -2.
Cc1ccc(C(=O)N2CCN(Cc3ccccc3)CC2)cc1S(=O)(=O)N1CCOCC1 was read as SKN-1 inh 2, M1 antag -3, CHRM1 PAM 5, Myeloid diff MLP inactive, ATG4B inh -9 and M1 ag -3.
O=C(/C=C/c1ccccc1)c1ccccc1 was read as SKN-1 inh -22, M1 antag -3, CHRM1 PAM -9, Myeloid diff MLP inactive, ATG4B inh -6 and M1 ag -3.
Screening Clc1ccc(CSc2nccn2Cc2ccccc2)cc1 returned SKN-1 inh 38*, M1 antag 6, CHRM1 PAM -5, Myeloid diff MLP inactive, ATG4B inh 6 and M1 ag -6.
For Cc1ccc(CNC(=O)c2ccc(S(=O)(=O)N3CCCC3)cc2)cc1 the results were SKN-1 inh 15, M1 antag -20, CHRM1 PAM 8, Myeloid diff MLP inactive and M1 ag -2.
`COC(=O)c1nnn(-c2ccccc2)c1N` gave SKN-1 inh 2, M1 antag -13, CHRM1 PAM 7, Myeloid diff MLP inactive, ATG4B inh 3 and M1 ag -2.
`S=C(NCCc1ccccc1)Nc1ccc(Cl)cc1` gave SKN-1 inh 4, M1 antag 13, CHRM1 PAM -10, Myeloid diff MLP inactive, ATG4B inh -3 and M1 ag -9.
For C(=C\c1ccc2ccccc2n1)/c1ccccc1 the results were SKN-1 inh 84*, M1 antag -3, CHRM1 PAM -2, Myeloid diff MLP inactive, ATG4B inh -5 and M1 ag -5.
For CCOc1ccc2nc(N(Cc3ccccc3)C(=O)CCNC(C)=O)sc2c1 the results were SKN-1 inh 16, M1 antag -3, CHRM1 PAM 6, Myeloid diff MLP inactive, ATG4B inh 0 and M1 ag -1.
O=C(COC(=O)c1cc(Cl)nc(Cl)c1)NC1CCCCCC1 was read as SKN-1 inh -6, M1 antag -2, CHRM1 PAM 1, Myeloid diff MLP inactive, ATG4B inh -1 and M1 ag -3.
Screening COc1ccc(N2CCN(c3ncnc4c3cnn4-c3ccc(C)cc3C)CC2)cc1 returned SKN-1 inh -12, M1 antag -5, CHRM1 PAM 6, Myeloid diff MLP inactive, ATG4B inh 8 and M1 ag 3.
Nc1ccc(-c2c3ccc(=O)cc-3oc3cc(O)ccc23)cc1C(=O)O was read as SKN-1 inh -146, M1 antag 55*, CHRM1 PAM -38, Myeloid diff MLP active, ATG4B inh -124 and M1 ag 278*.
CS(=O)(=O)Nc1cccc(NC(=O)c2ccc(-c3ccc(F)c(F)c3)c3ccoc23)c1 was read as SKN-1 inh 14, M1 antag 9, CHRM1 PAM -6, Myeloid diff MLP inactive and M1 ag -2.
`NCC1CC2c3ccccc3C1c1ccccc12` (stereo not drawn) gave SKN-1 inh 3, M1 antag 28*, CHRM1 PAM -17, Myeloid diff MLP inactive, ATG4B inh -2 and M1 ag -9.
